# Assays:
# Test in all cases: SPOT peptide array binding signal intensity (averaged, normalized) (arbitrary units (background-subtracted, floor 0; scale differs between SH3 domains)); higher = stronger binding of the SH3 domain to the peptide
# AgAbp1 = target: AgAbp1
# Summary of the method: (§1)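 GST-fused SH3 domains, from four yeast species, were produced in E. coli BL21(DE3) and captured on glutathione Sepharose. Membranes of cellulose carrying synthetic 15-mer peptides, in which cysteines had been replaced by serines, were exposed to each domain at 10 μg/ml overnight at 4°C in TBS-based blocking buffer. After anti-GST antibody, an HRP anti-mouse secondary and luminol, spots were imaged and quantified using Genespotter. Binding signal is normalized and background-subtracted spot intensity, averaged over replicates, in arbitrary units that differ between domains.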
# AgBbc1 = target: AgBbc1
# Summary of the method: as §1
# AgBem1-D1 = target: AgBem1-D1
# Summary of the method: as §1
# AgBzz1-D1 = target: AgBzz1-D1
# Summary of the method: as §1
# AgBzz1-D2 = target: AgBzz1-D2
# Summary of the method: as §1
# AgCyk3 = target: AgCyk3
# Summary of the method: as §1
# AgFus1 = target: AgFus1
# Summary of the method: as §1
# AgHof1 = target: AgHof1
# Summary of the method: as §1
# AgHse1 = target: AgHse1
# Summary of the method: as §1
# AgLsb1 = target: AgLsb1
# Summary of the method: as §1
# AgLsb4 = target: AgLsb4
# Summary of the method: as §1
# AgMyo5 = target: AgMyo5
# Summary of the method: as §1
# AgNbp2 = target: AgNbp2
# Summary of the method: as §1
# AgRvs167 = target: AgRvs167
# Summary of the method: as §1
# AgSho1 = target: AgSho1
# Summary of the method: as §1
# AgSla1-D1-D2 = target: AgSla1-D1-D2
# Summary of the method: as §1
# AgSla1-D3 = target: AgSla1-D3
# Summary of the method: as §1
# CaAbp1-D1 = target: CaAbp1-D1
# Summary of the method: as §1
# CaAbp1-D2 = target: CaAbp1-D2
# Summary of the method: as §1
# CaBbc1 = target: CaBbc1
# Summary of the method: as §1
# CaBem1-D1 = target: CaBem1-D1
# Summary of the method: as §1
# CaBzz1-D1 = target: CaBzz1-D1
# Summary of the method: as §1
# CaBzz1-D2 = target: CaBzz1-D2
# Summary of the method: as §1
# CaCyk3 = target: CaCyk3
# Summary of the method: as §1
# CaFus1 = target: CaFus1
# Summary of the method: as §1
# CaHof1 = target: CaHof1
# Summary of the method: as §1
# CaHse1 = target: CaHse1
# Summary of the method: as §1
# CaLsb1 = target: CaLsb1
# Summary of the method: as §1
# CaLsb4 = target: CaLsb4
# Summary of the method: as §1
# CaMyo5 = target: CaMyo5
# Summary of the method: as §1
# CaNbp2 = target: CaNbp2
# Summary of the method: as §1
# CaRvs167 = target: CaRvs167
# Summary of the method: as §1
# CaRvs167-3 = target: CaRvs167-3
# Summary of the method: as §1
# CaSho1 = target: CaSho1
# Summary of the method: as §1
# CaSla1-D1-D2 = target: CaSla1-D1-D2
# Summary of the method: as §1
# CaSla1-D3 = target: CaSla1-D3
# Summary of the method: as §1
# ScAbp1 = target: ScAbp1
# Summary of the method: as §1
# ScBbc1 = target: ScBbc1
# Summary of the method: as §1
# ScBem1-D1 = target: ScBem1-D1
# Summary of the method: as §1
# ScBzz1-D1 = target: ScBzz1-D1
# Summary of the method: as §1
# ScBzz1-D2 = target: ScBzz1-D2
# Summary of the method: as §1
# ScCyk3 = target: ScCyk3
# Summary of the method: as §1
# ScFus1 = target: ScFus1
# Summary of the method: as §1
# ScHof1 = target: ScHof1
# Summary of the method: as §1
# ScHse1 = target: ScHse1
# Summary of the method: as §1
# ScLsb1 = target: ScLsb1
# Summary of the method: as §1
# ScLsb2 = target: ScLsb2
# Summary of the method: as §1
# ScLsb3 = target: ScLsb3
# Summary of the method: as §1
# ScLsb4 = target: ScLsb4
# Summary of the method: as §1
# ScMyo3 = target: ScMyo3
# Summary of the method: as §1
# ScMyo5 = target: ScMyo5
# Summary of the method: as §1
# ScNbp2 = target: ScNbp2
# Summary of the method: as §1
# ScPex13 = target: ScPex13
# Summary of the method: as §1
# ScRvs167 = target: ScRvs167
# Summary of the method: as §1
# ScSho1 = target: ScSho1
# Summary of the method: as §1
# ScSla1-D1-D2 = target: ScSla1-D1-D2
# Summary of the method: as §1
# ScSla1-D3 = target: ScSla1-D3
# Summary of the method: as §1
# SpAbp1-D1 = target: SpAbp1-D1
# Summary of the method: as §1
# SpBbc1 = target: SpBbc1
# Summary of the method: as §1
# SpBzz1-D1 = target: SpBzz1-D1
# Summary of the method: as §1
# SpBzz1-D2 = target: SpBzz1-D2
# Summary of the method: as §1
# SpCyk3 = target: SpCyk3
# Summary of the method: as §1
# SpHof1 = target: SpHof1
# Summary of the method: as §1
# SpHof1-2 = target: SpHof1-2
# Summary of the method: as §1
# SpHof1-3 = target: SpHof1-3
# Summary of the method: as §1
# SpHse1 = target: SpHse1
# Summary of the method: as §1
# SpLsb1 = target: SpLsb1
# Summary of the method: as §1
# SpLsb4 = target: SpLsb4
# Summary of the method: as §1
# SpMyo1 = target: SpMyo1
# Summary of the method: as §1
# SpNbp2 = target: SpNbp2
# Summary of the method: as §1
# SpPex13 = target: SpPex13
# Summary of the method: as §1
# SpRvs167 = target: SpRvs167
# Summary of the method: as §1
# SpSla1-D1-D2 = target: SpSla1-D1-D2
# Summary of the method: as §1
# SpSla1-D3 = target: SpSla1-D3
# Summary of the method: as §1
binder,measurement,setting,value
TKFRISLGLPVGAIM,SPOT peptide array binding signal intensity,AgAbp1,4
same,SPOT peptide array binding signal intensity,AgBbc1,108
same,SPOT peptide array binding signal intensity,AgBem1-D1,429
same,SPOT peptide array binding signal intensity,AgBzz1-D1,100
same,SPOT peptide array binding signal intensity,AgBzz1-D2,109
same,SPOT peptide array binding signal intensity,AgCyk3,66
same,SPOT peptide array binding signal intensity,AgFus1,1490
same,SPOT peptide array binding signal intensity,AgHof1,91.5
same,SPOT peptide array binding signal intensity,AgHse1,911
same,SPOT peptide array binding signal intensity,AgLsb1,28
same,SPOT peptide array binding signal intensity,AgLsb4,513
same,SPOT peptide array binding signal intensity,AgMyo5,3.75
same,SPOT peptide array binding signal intensity,AgNbp2,422
same,SPOT peptide array binding signal intensity,AgRvs167,21.3
same,SPOT peptide array binding signal intensity,AgSho1,548
same,SPOT peptide array binding signal intensity,AgSla1-D1-D2,176
same,SPOT peptide array binding signal intensity,AgSla1-D3,12
same,SPOT peptide array binding signal intensity,CaAbp1-D1,112
same,SPOT peptide array binding signal intensity,CaAbp1-D2,134
same,SPOT peptide array binding signal intensity,CaBbc1,225
same,SPOT peptide array binding signal intensity,CaBem1-D1,199
same,SPOT peptide array binding signal intensity,CaBzz1-D1,592
same,SPOT peptide array binding signal intensity,CaBzz1-D2,334
same,SPOT peptide array binding signal intensity,CaCyk3,162
same,SPOT peptide array binding signal intensity,CaFus1,4760
same,SPOT peptide array binding signal intensity,CaHof1,1.25
same,SPOT peptide array binding signal intensity,CaHse1,193
same,SPOT peptide array binding signal intensity,CaLsb1,31
same,SPOT peptide array binding signal intensity,CaLsb4,280
same,SPOT peptide array binding signal intensity,CaMyo5,69.2
same,SPOT peptide array binding signal intensity,CaNbp2,498
same,SPOT peptide array binding signal intensity,CaRvs167,245
same,SPOT peptide array binding signal intensity,CaRvs167-3,2240
same,SPOT peptide array binding signal intensity,CaSho1,1360
same,SPOT peptide array binding signal intensity,CaSla1-D1-D2,126
same,SPOT peptide array binding signal intensity,CaSla1-D3,602
same,SPOT peptide array binding signal intensity,ScAbp1,13
same,SPOT peptide array binding signal intensity,ScBbc1,17
same,SPOT peptide array binding signal intensity,ScBem1-D1,66
same,SPOT peptide array binding signal intensity,ScBzz1-D1,95
same,SPOT peptide array binding signal intensity,ScBzz1-D2,392
same,SPOT peptide array binding signal intensity,ScCyk3,292
same,SPOT peptide array binding signal intensity,ScFus1,2830
same,SPOT peptide array binding signal intensity,ScHof1,2.5
same,SPOT peptide array binding signal intensity,ScHse1,1460
same,SPOT peptide array binding signal intensity,ScLsb1,19.8
same,SPOT peptide array binding signal intensity,ScLsb2,30
same,SPOT peptide array binding signal intensity,ScLsb3,329
same,SPOT peptide array binding signal intensity,ScLsb4,72
same,SPOT peptide array binding signal intensity,ScMyo3,4
same,SPOT peptide array binding signal intensity,ScMyo5,12
same,SPOT peptide array binding signal intensity,ScNbp2,702
same,SPOT peptide array binding signal intensity,ScPex13,65.5
same,SPOT peptide array binding signal intensity,ScRvs167,80.7
same,SPOT peptide array binding signal intensity,ScSho1,2880
same,SPOT peptide array binding signal intensity,ScSla1-D1-D2,333
same,SPOT peptide array binding signal intensity,ScSla1-D3,122
same,SPOT peptide array binding signal intensity,SpAbp1-D1,68
same,SPOT peptide array binding signal intensity,SpBbc1,55
same,SPOT peptide array binding signal intensity,SpBzz1-D1,537
same,SPOT peptide array binding signal intensity,SpBzz1-D2,5
same,SPOT peptide array binding signal intensity,SpCyk3,55
same,SPOT peptide array binding signal intensity,SpHof1,183
same,SPOT peptide array binding signal intensity,SpHof1-2,78.2
same,SPOT peptide array binding signal intensity,SpHof1-3,760
same,SPOT peptide array binding signal intensity,SpHse1,664
same,SPOT peptide array binding signal intensity,SpLsb1,35.5
same,SPOT peptide array binding signal intensity,SpLsb4,100
same,SPOT peptide array binding signal intensity,SpMyo1,20.5
same,SPOT peptide array binding signal intensity,SpNbp2,1390
same,SPOT peptide array binding signal intensity,SpPex13,239
same,SPOT peptide array binding signal intensity,SpRvs167,39.2
same,SPOT peptide array binding signal intensity,SpSla1-D1-D2,6
same,SPOT peptide array binding signal intensity,SpSla1-D3,51.5

# Source: the supplement of paper PMC4466140
